Source: PubChem
Shiga toxin inh – Shiga toxin inhibition | inhibition, % at 38.7 µM | hit rate 9.2% among 290,000 | Vero cells, Shiga toxin protein synthesis inhibition reporter | AID 2315; in the data active = inhibition mostly above about 28%, no sharp cut-off; inactive = mostly below about 43%
CHX counter – counter-screen for Shiga toxin inhibitors: cycloheximide protein synthesis inhibition. cell reporter, cycloheximide protein synthesis inhibition counterscreen. max response, %. hit rate 12% among 300,000. AID 2314; in the data active = max response mostly above about 13%, no sharp cut-off; inactive = mostly below about 14%; also: read at 38.3 µM for the half of the compounds with a filed dose
LmPK inh – blocks Leishmania mexicana pyruvate kinase activity; Q27686; purified LmPK, Kinase-Glo ATP luminescence, 1 h; Potency, µM (titrated, usually from 57.5 µM), usual class: inhibitors; hit rate 0.37% among 290,000
Target sequence (Q27686 whole entry, looked up): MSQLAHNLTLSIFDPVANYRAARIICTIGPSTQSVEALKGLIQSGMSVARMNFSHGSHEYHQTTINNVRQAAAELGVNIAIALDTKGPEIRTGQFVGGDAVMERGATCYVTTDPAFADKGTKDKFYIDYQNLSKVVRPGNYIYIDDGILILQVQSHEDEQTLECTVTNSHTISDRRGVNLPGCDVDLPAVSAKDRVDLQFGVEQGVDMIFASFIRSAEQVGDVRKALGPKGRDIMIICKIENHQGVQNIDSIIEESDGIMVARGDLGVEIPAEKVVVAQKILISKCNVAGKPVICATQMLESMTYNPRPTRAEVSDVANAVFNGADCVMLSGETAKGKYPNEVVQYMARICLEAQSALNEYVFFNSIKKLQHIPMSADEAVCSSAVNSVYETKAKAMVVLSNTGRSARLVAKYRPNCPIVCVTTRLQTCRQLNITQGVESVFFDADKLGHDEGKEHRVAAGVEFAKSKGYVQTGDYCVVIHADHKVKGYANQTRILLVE
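Purified LmPK (0.1 nM) with 0.5 mM PEP and 0.1 mM ADP in imidazole buffer pH 7.2 with MgCl2/KCl, 1 h at room temperature. ATP formed was read by luciferase luminescence and normalized to no-enzyme and uninhibited controls.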
Pf growth 96h – P. falciparum growth inhibition at 96 hour, primary screen for plastid delayed-death inhibitors; Potency, µM (top dose mostly 28.7 µM), most hits filed as inhibitors; hit rate 6.9% among 320,000; P. falciparum luciferase reporter growth, 96 h
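Two parasite generations (96 h, 37 C, 5% CO2) of compound exposure in infected erythrocytes (0.05% parasitemia, 2% hematocrit). Luciferase-reporter P. falciparum; decreased luminescence indicates inhibited growth, aimed at apicoplast-acting delayed death.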
Pf growth 48h – P. falciparum growth inhibition at 48 hours (one generation) | hit rate 5.9% among 310,000 | P. falciparum luciferase growth in erythrocytes, 48 h | Potency, µM (series often up to 28.7 µM), actives largely listed as inhibitors
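Read-out is firefly luciferase luminescence from an integrated reporter in P. falciparum, so falling signal marks reduced parasite growth. Infected erythrocytes were at 2% hematocrit and 0.1% parasitemia (final) in Albumax-supplemented RPMI 1640.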
Each line names hits and unclear results; the compound was inactive in the other large screens; ! = repeats disagree. An excerpt weighted towards active compounds, which were near 22% of everything screened. Unless noted, calls follow the shape of the dose curve; as a rule, active = well fitted inhibition curve with a large enough effect; inconclusive = small, poorly fitted or top-dose-only effect, or another doubt; inactive = no such curve, though single readings can be large or run the other way.

Cc1onc(-c2c(Cl)cccc2Cl)c1C(=O)Nc1ccc2c(C(F)(F)F)cc(=O)oc2c1	Pf growth 96h 2.3µM, Pf growth 48h inconclusive
CN(C)CCNC(=O)C(=O)NCC1CCCN1S(=O)(=O)c1cccs1 (centres undefined)	none (no result: Shiga toxin inh, CHX counter, LmPK inh)
CC(C)(C)C(=O)Nc1nc(=S)ss1	none (no result: Pf growth 96h)
O=C(Nc1cnn(Cc2ccccc2)c1)c1cc2nc(-c3ccco3)cc(C(F)(F)F)n2n1	Pf growth 96h 12µM, Pf growth 48h inconclusive
OC1(c2ccccc2F)CCN(Cc2nnnn2Cc2ccc(F)cc2)CC1	none
O=C(/C=C/c1ccccc1[N+](=O)[O-])N1CCCCC1	Shiga toxin inh 65.6
COc1cc(OC)cc(-c2nc3ccccc3c(=O)n2OC(=O)c2ccc(Br)cc2)c1	none
CCOc1ccc(/C=N/NC(=O)CSc2n[nH]c(=O)[nH]c2=O)cc1OC	Pf growth 48h inconclusive
COC(=O)C(CCSC)NC(=O)c1cn(-c2ccc(OC)cc2)c(=O)c2ccccc12 (centres undefined)	Pf growth 96h inconclusive, Pf growth 48h inconclusive
Cc1c(Cl)cccc1NC(=S)Nc1ccccn1	Pf growth 96h inconclusive
CC(=O)NC(CC(=O)N(Cc1ccccc1)c1ccc(C)cc1)c1ccccc1 (centres undefined)	Pf growth 96h 13µM, Pf growth 48h inconclusive
Cc1cc(Cl)c2oc(C(=O)N3CCN(c4cccc(C)n4)CC3)c(C)c2c1	CHX counter 47, Pf growth 96h 3.7µM (no result: Shiga toxin inh)
CCCC(=O)Nc1cc(C)c(NC(=O)c2ccccn2)cn1	Shiga toxin inh 86, CHX counter 28
O=C(Nc1nccs1)c1ccc2c(c1)C(=O)N(Cc1cccnc1)C2=O	Pf growth 96h inconclusive
O=C(Nc1ccccc1)c1ccc(OC(=O)c2ccccc2)cc1	Pf growth 96h inconclusive
COc1ccccc1/C=N/NC(=O)Cn1cnc([N+](=O)[O-])n1	Pf growth 96h inconclusive
Cc1c(OC(C)C(=O)NCCCn2ccnc2)ccc2c3c(c(=O)oc12)CCC3 (centres undefined)	Pf growth 96h 12µM, Pf growth 48h 12µM
O=C1CCC(C(=O)N2CCCCCC2)CN1CCc1ccc(Cl)cc1 (centres undefined)	none
Cc1cc(NC(=O)c2sc(Nc3ccc(F)cc3)nc2N)no1	CHX counter 28
COc1ccccc1N1CCN(/N=C/C(Cl)=C/c2ccccc2)CC1	Shiga toxin inh 81, CHX counter 33
O=C(NC1CCN(Cc2ccc(Cl)cc2Cl)CC1)c1ccccc1	Pf growth 96h 2.9µM
Cc1ccccc1C#N	none (no result: Shiga toxin inh, CHX counter, LmPK inh)
COC(=O)c1ccc2nc(-c3cccc(N)c3)cn2c1	LmPK inh 25µM
CC1CCCCN1C(=O)/C=C/c1ccccc1[N+](=O)[O-] (centres undefined)	CHX counter 20.4
NC(=O)c1ccc(F)cc1	none
CCCn1nc(C(=O)Nc2ccc(N3CCOCC3)cc2)c2ccccc2c1=O	none (no result: Shiga toxin inh, CHX counter, LmPK inh)
CCN1C(=O)c2ccc(C(=O)Nc3nccs3)cc2C1=O	Shiga toxin inh 31, CHX counter 12
CCCN=C(C)c1c(-c2ccccc2)[nH]n(-c2nc3ccccc3s2)c1=O	none (no result: Pf growth 96h)
O=C(NCc1ccco1)c1ccc(Oc2ccccc2)cc1	Shiga toxin inh 76, CHX counter 55, Pf growth 96h 7.4µM (no result: Pf growth 48h)
OCCOc1ccc(CN2CCN(CCCc3ccccc3)C(CCO)C2)cc1 (centres undefined)	none
Cc1nc2cc(-c3ccc(F)cc3)[nH]n2c(=O)c1C	Shiga toxin inh 83.7, CHX counter 31.7, Pf growth 96h inconclusive
Cc1cccc(COCC(Cc2ccccc2)N2CCN(C(=O)c3ccc(Cl)c(Cl)c3)CCC2=O)c1 (centres undefined)	Pf growth 96h inconclusive, Pf growth 48h inconclusive
O=C(OC(C(=O)NCc1ccco1)c1ccc(Cl)cc1)c1cccs1 (centres undefined)	none
FC(F)(F)c1cnc(COc2ccc(Cl)cc2Cl)c(Cl)c1	Shiga toxin inh 66, CHX counter 17
Cc1ccccc1NC(=O)COC(=O)c1ccc(S(=O)(=O)N2CCCC2)cc1	none (no result: Shiga toxin inh, CHX counter, LmPK inh)
Cc1ccc(-c2nc3c(c(=O)[nH]c(=O)n3Cc3ccccc3)n2C)o1	none
COC(=O)CCC(=O)OC1(C)C(=O)C=C2C=C(C3CC3)N(Cc3ccco3)C=C2C1=O (centres undefined)	Pf growth 96h inconclusive, Pf growth 48h 12µM
COc1ccc(Cl)cc1C(=O)OCC(=O)NCCNC(=O)COC(=O)c1cc(Cl)ccc1OC	none
CC(C)(C)c1ccc(C(=O)C2CCCN(Cc3ccon3)C2)cc1 (centres undefined)	Shiga toxin inh 33, CHX counter 22, Pf growth 96h inconclusive
Cn1cnc2c(NCc3ccco3)ncnc21	Pf growth 96h inconclusive, Pf growth 48h inconclusive
Cc1ccccc1N(CC(=O)O)S(C)(=O)=O	Pf growth 96h inconclusive
CN(N)C(=S)Nc1ccc(F)cc1	none
